In PubChem BioAssay AID720711 (National Center for Advancing Translational Sciences (NCATS), 2013):
Hit rate of the full screen: of about 360,000 compounds, about 290 (0.081%) were called active. Entries that show only a call come without a potency. The call rests on the fitted dose curve; in most records, active means well fitted activation curve with a large enough effect; inconclusive means small, poorly fitted or top-dose-only effect; inactive means no such curve, though single readings can be large or run the other way. For the sample, actives were picked, then their nearest neighbours and some compounds at random.

What follows are molecules tested against Rap guanine nucleotide exchange factor 4 (Homo sapiens) (UniProt Q8WZA2) (assay: qHTS for Agonist of cAMP-regulated guanine nucleotide exchange factor 4 (EPAC2): primary screen). Details: biochemical qHTS; Potency: EPAC2 activation; series mostly up to 154 µM.
Sequence of Rap guanine nucleotide exchange factor 4 (Homo sapiens) (Q8WZA2 whole entry, looked up): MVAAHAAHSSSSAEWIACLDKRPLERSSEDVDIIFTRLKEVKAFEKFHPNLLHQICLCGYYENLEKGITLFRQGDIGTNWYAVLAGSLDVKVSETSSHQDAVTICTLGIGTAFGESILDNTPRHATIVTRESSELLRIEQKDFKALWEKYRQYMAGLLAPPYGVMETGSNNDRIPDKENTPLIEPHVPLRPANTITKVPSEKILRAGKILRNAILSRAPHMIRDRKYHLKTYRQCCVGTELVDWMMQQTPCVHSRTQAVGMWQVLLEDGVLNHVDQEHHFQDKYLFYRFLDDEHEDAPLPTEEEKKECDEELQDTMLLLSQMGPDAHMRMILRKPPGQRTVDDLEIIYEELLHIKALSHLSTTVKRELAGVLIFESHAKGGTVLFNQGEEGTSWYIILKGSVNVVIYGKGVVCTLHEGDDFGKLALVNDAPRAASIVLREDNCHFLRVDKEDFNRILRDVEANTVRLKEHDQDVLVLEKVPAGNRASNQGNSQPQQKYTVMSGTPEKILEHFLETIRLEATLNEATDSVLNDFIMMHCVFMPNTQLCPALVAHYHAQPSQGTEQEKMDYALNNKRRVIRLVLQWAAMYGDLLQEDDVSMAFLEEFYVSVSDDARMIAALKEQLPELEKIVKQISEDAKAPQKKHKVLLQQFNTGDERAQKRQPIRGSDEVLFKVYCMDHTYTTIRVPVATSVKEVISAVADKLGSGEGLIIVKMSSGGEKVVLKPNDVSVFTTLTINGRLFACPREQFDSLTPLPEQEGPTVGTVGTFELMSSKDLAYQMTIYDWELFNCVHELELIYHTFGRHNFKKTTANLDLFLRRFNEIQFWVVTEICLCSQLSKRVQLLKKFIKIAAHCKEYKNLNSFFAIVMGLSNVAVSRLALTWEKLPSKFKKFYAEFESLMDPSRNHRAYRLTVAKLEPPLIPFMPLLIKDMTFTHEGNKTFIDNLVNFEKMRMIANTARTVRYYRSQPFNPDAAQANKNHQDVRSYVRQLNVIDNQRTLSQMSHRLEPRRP
Summary of the method: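 In this primary screen, activation is scored as increased exchange of BODIPY-GDP from Rap1B by 100 nM EPAC2, with 50 uM GDP as competitor. Signal is normalized to the 6.5 mM cAMP agonist control.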
Further: nearly all actives have a fitted effect of over 50% in size.
Potency means the concentration at half of the fitted maximal effect.

SMILES	Potency	activation
Cc1ccc(S(=O)(=O)CCC(=O)OCc2ccccc2)cc1	inactive	
Cc1cc2nc3c(=O)n(Cc4ccccc4)c(=O)[nH]c3nc2cc1N	112 µM (active)	
CC(=O)[C@@]12O[C@@H]1C[C@H]1[C@@H]3CC[C@H]4C[C@@H](O)CC[C@]4(C)[C@H]3CC[C@@]12C	inactive	
Cc1cc(Cl)c2oc(C(=O)N3CCC(O)(c4ccccc4)CC3)c(C)c2c1	inactive	
CCO[C@@H]1OC(C(=O)NC2CC2)=C[C@H](C)[C@H]1CCCO	inactive	
Cc1ccccc1C#CC1=CC(=O)CC(C)(C)C1	inactive	
CCN(C(=O)C1CCCN(c2nc(-c3ccc(OC)cc3)no2)C1)c1ccc(OC)cc1 (configuration not stated)	inactive	
COCc1[nH][nH]c(=O)c1C=Nc1ccc(F)cc1F	inactive	
COc1ccc(NS(=O)(=O)c2cc(NC(=O)CC(=O)c3ccc([N+](=O)[O-])cc3)ccc2C)cc1	inactive	
CSCc1cc(N(C)C)nc(SCc2ccc(Cl)cc2Cl)n1	inactive	
CCOc1ccccc1Nc1nnc(SCC(=O)NCC2CCCO2)s1 (configuration not stated)	inactive	
CN1C(CC(=O)Nc2ccc(Br)cc2)c2ccccc2CC1(C)C (configuration not stated)	inactive	
Cc1ccc(N=Cc2c(O)n(-c3nccs3)c(=O)c3ccccc23)c(C)c1	70.8 µM (active)	
CCCOc1ccc(Cc2c(Cl)nc(SC)nc2NC)cc1	inactive	
CCCCCCc1cc2cc(-c3nnc(-c4ccccc4)o3)c(=O)oc2cc1O	44.7 µM (active)	
CC(C)N1C(=S)SC(C)(C)C1n1oc(=O)n(-c2ccc(Cl)c(Cl)c2)c1=O (configuration not stated)	inactive	
CC(Oc1ccc(Br)cc1)C(=O)NCC(c1ccco1)N1CCCCC1 (configuration not stated)	inactive	
O=C(NCCCN1CCCCC1)C1CCCN(c2ncnc3c2nc2n3CCCCC2)C1 (configuration not stated)	inactive	
COCC(=O)N1CCc2ccc(NC(=O)c3ccccc3Cl)cc2C1	inactive	
O=C1/C(=C/c2coc3ccc(O)cc3c2=O)SC(=S)N1c1ccccc1	inactive	
CCN(Cc1ccccc1)S(=O)(=O)c1cc(C(=O)O)ccc1OC	inactive	
COc1cc(C(=O)NCC(=O)NCCSc2ccc(Br)cc2)cc(OC)c1OC	inactive	
COc1ccc(CNC(=O)c2ccc(-c3cccnc3)c3ccoc23)cc1OC	inactive	

SMILES	Potency	activation
CCN=C1S/C(=C\c2cc(Br)ccc2OCC(=O)OCC)C(=O)N1CC	inactive	
CCOC(=O)c1ccccc1NC(=O)c1c(N)n(C)c(=O)[nH]c1=O	inactive	
O=[N+]([O-])c1ccc(CN2CC(N3CCC(c4ccccc4)CC3)CS2(=O)=O)cc1 (configuration not stated)	inactive	
COc1ccc(-n2nc(C(=O)NCC(=O)N3CCC(C(N)=O)CC3)c3ccccc3c2=O)cc1OC	inactive	
COCCN1CCN(C(=O)c2cc(COc3ccc(F)cc3Cl)on2)CC1	inactive	
Cc1nc(N)sc1-c1ccccc1	inactive	
Cc1ccc(S(=O)(=O)N2CCC(C(=O)N[C@@H](C)C(=O)NCCc3ccccc3)CC2)cc1	inactive	
CC1CCC(CN2CCN=C2N(C)C)CC1 (configuration not stated)	inactive	
COCC1CCN(C(=O)CCc2nnc(C3(c4ccc(Cl)cc4)CCC3)o2)C1 (configuration not stated)	inactive	
COc1ccc(-c2[nH][nH]c(=O)c2NC(=O)c2ccc([N+](=O)[O-])cc2)cc1	inactive	
COCc1cc(C(C)=O)ccc1OC	inactive	
O=C1C=C(c2ccnc3cc(Cl)ccc23)C[C@@H](c2ccc3c(c2)OCO3)C1	inactive	
CCOC(=O)c1sc(NC(=O)C2CSC3(C)CCC(=O)N23)nc1C (configuration not stated)	inactive	
Cc1ccc(C(CNC(=O)Nc2ccccc2)N2CCN(C)CC2)cc1 (configuration not stated)	inactive	
O=C(CCc1ccccc1)Nc1ccnn1C1CCN(Cc2ccc(OCCO)cc2)CC1	inactive	
CN(CCc1ccccn1)C(=O)c1ccc(OC2CCN(CCc3ccccc3)CC2)cc1	inactive	
CN(C)NC(=O)c1csnc1-c1c(Cl)cccc1Cl	inactive	
CN(CCNC(=O)c1cc2c(-c3ccccc3F)nn(C)c2s1)C1CCCCC1	inactive	
O=C1CCc2cc(S(=O)(=O)N3CCC(C(=O)NCc4ccccc4Cl)CC3)ccc2N1	inactive	
Cc1cccc(-c2c(NC(=O)c3ccco3)oc3ccc(Cl)cc3c2=O)c1	inactive	
O=C(COC(=O)c1c(Cl)cccc1Cl)Nc1cccc(S(=O)(=O)NC2=NCCCCC2)c1	inactive	
CCc1nc2sc3c(Cl)ncnc3c2c2c1CCCC2	inactive	
CC(=O)c1nc(N2C(=O)C3CC=C(C)CC3C2=O)sc1C (configuration not stated)	inactive	

SMILES	Potency	activation
Cc1cc2c(cc1C)NC(c1ccccn1)C1=C(CC(C)(C)CC1=O)N2 (configuration not stated)		0% [at 15.6 µM, 100% = 6.5 mM cAMP response] (inactive)
CCN(CC(=O)Nc1cccc(S(N)(=O)=O)c1)Cc1nc2ccccc2c(=O)[nH]1	inactive	
O=C(CSc1ccc(-c2cccs2)nn1)Nc1ccccc1F	inactive	
O=C(O)C1OC(C(=O)O)C2C1C(F)(F)C2(F)F (configuration not stated)	inactive	
CCN(CC)c1ccc2oc(=O)c(C)nc2c1	100 µM (active)	
CCCNC(=S)NC1CC2CCCC(C1)N2CC(C)C (configuration not stated)	inactive	
Cc1cc(C)c(S(=O)(=O)N2C=CC(C(F)(F)F)=NCC2)c(C)c1	inactive	
Cc1cc(C)c2oc(C(=O)Nc3ccc(S(=O)(=O)Nc4nccc(C)n4)cc3)cc(=O)c2c1	inactive	
O=C(c1ccccc1)C(Cn1cncn1)C(Sc1ccccc1)c1ccccc1 (configuration not stated)	inactive	
Cc1ccc(CSc2nsc(C)c2C#N)cc1	inactive	
CC(=O)Oc1ccc(-c2cccc(C(=O)N3CCCCC3)c2)cc1	inactive	
CC1Cc2ccccc2N1S(=O)(=O)c1c(N)n(C)c(=O)n(C)c1=O (configuration not stated)	inactive	
O=C(CNC(=O)c1ccccc1F)OCC(=O)c1c[nH]c2ccccc12	inactive	
COc1cccc(C2CC(c3cccs3)=NN2C(=O)CSC2=NCCS2)c1OC (configuration not stated)	inactive	
CCOC(=O)c1cnn(Cc2ccccc2Cl)c1N	inactive	
COc1ccc(S(=O)(=O)NC(CC(=O)NCc2ccccc2OC)c2ccco2)cc1 (configuration not stated)	inactive	
COc1ccc(NC(=O)CN(C)S(=O)(=O)c2ccccc2)cc1OC	inactive	
Nc1ccc2nn(-c3ccc(Cl)cc3)nc2c1	inactive	
CCc1noc(C)c1C(=O)N1CCCC(N2CCN(c3ccc(F)cc3)CC2)C1 (configuration not stated)	inactive	
CCOC(=O)N1CCC(C(N)=O)CC1	inactive	
CCOC(=O)[C@]12CCCC=C1N(CCC1=CCCCC1)C(=O)[C@H](CC(=O)N1CCCCC1)C2	inactive	
